About 83,000 compounds went through this panel and 20% of them were active in at least one assay; those are over-represented in the sample as a whole.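 Single-dose data. Exposure time 48 hours. Values below 10 considered active.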 A number with no mark means an inactive call. Activity calls are given as the source filed them.
Legend:
Test in all cases: NCI-60 one-dose screen, 48 h (100 = growth as untreated, 0 = no growth, -100 = all killed)
NCI-H460 lung = details: 10 µM unless noted
786-0 renal = details: 10 µM unless noted
COLO 205 colon = details: 10 µM
MALME-3M melanoma = details: 10 µM unless noted
RXF 393 renal = details: 10 µM unless noted
SF-295 CNS = details: 10 µM unless noted
SF-539 CNS = details: 10 µM unless noted
UACC-257 melanoma = details: 10 µM unless noted
HT29 colon = details: 10 µM unless noted
SK-MEL-5 melanoma = details: 10 µM unless noted
SK-MEL-2 melanoma = details: 10 µM unless noted
UO-31 renal = details: 10 µM unless noted
TK-10 renal = details: 10 µM unless noted
ACHN renal = details: 10 µM unless noted
HL-60(TB) leukemia = details: 10 µM unless noted
MOLT-4 leukemia = details: 10 µM
T-47D breast = details: 10 µM unless noted
SW-620 colon = details: 10 µM unless noted
HCC-2998 colon = details: 10 µM unless noted
A498 renal = details: 10 µM unless noted

| SMILES | growth (NCI-H460 lung) | growth (786-0 renal) | growth (COLO 205 colon) | growth (MALME-3M melanoma) | growth (RXF 393 renal) | growth (SF-295 CNS) | growth (SF-539 CNS) | growth (UACC-257 melanoma) | growth (HT29 colon) | growth (SK-MEL-5 melanoma) | growth (SK-MEL-2 melanoma) | growth (UO-31 renal) | growth (TK-10 renal) | growth (ACHN renal) | growth (HL-60(TB) leukemia) | growth (MOLT-4 leukemia) | growth (T-47D breast) | growth (SW-620 colon) | growth (HCC-2998 colon) | growth (A498 renal) |
| --- | --- | --- | --- | --- | --- | --- | --- | --- | --- | --- | --- | --- | --- | --- | --- | --- | --- | --- | --- | --- |
| CC12CCC3C(CC=C4CC(O)CCC43C)C1C/C(=C\N1CCOCC1)C2=O (stereo not given) | 108% | 104% | 116% | 110% | 110% | 113% | 108% | 101% | 105% | 99.1% | 106% | 79.2% | 96% | 99.6% | 129% | 106% | 96% | 105% | 114% |  |
| N#C[Se]CCN1C(=O)C2C(C1=O)[C@H]1C=C[C@@H]2S1 (stereo not given in full) | 2.86% (active) | -30.5% (active) | 68.3% | -40.5% (active) | -52.2% (active) | -34.8% (active) | -70.5% (active) | 10.9% | 5.94% (active) | -52.8% (active) | 23.4% | -90.7% (active) | -65.3% (active) | -2.15% (active) | -48.1% (active) | 4.47% (active) | 70.7% | 42.9% | 67.4% |  |
| O=S(=O)(O)c1ccc(-c2ccc([As](=O)(O)O)cc2)cc1 |  | 103% | 114% | 101% | 117% | 101% | 105% | 93.6% | 99.1% | 110% | 101% | 89.1% | 95.5% | 105% | 102% | 101% | 89.5% | 103% | 105% |  |
| CC1(C)N=C(N)N=C(N)N1c1ccc(OCCCCNC(=O)Nc2cccc(S(=O)(=O)F)c2)c(Cl)c1 | 14.2% | 35.8% | 50.4% | 56.5% | 58.2% |  | 40.1% | 45.4% | 14.4% | 25.9% | 81.2% | 90.1% | 62% | 94.9% | 29.4% | 37.6% | 115% | 27.1% | 50.8% | 90.3% |
| O=C1c2ccccc2C(=O)N1[N+](=O)[O-] | 102% | 100% | 116% | 89.4% | 103% | 103% | 108% | 101% | 102% | 104% | 104% | 85.9% | 93.2% | 111% | 113% | 108% |  | 103% | 87.2% | 93.6% |
| CCCCCCCCCCOc1ccc(C(=O)Oc2ccc(CSP3(=O)OCC4OC(n5ccc(=O)[nH]c5=O)C(F)C4OP(=O)(O)OCC4OC(n5cnc6c(N)ncnc65)C(F)C4O3)cc2)cc1 (stereo not given) | 108% | 98.6% |  | 110% | 72.6% | 105% | 23.1% | 21.3% | 79.3% | 111% | 76.3% | 98.5% | 92% |  | -12.8% (active) | 68.4% | 96.4% | 115% | 102% | 6.69% (active) |
| O=[N+]([O-])c1cc([N+](=O)[O-])c(Cl)c(Cl)c1Cl |  | 12.2% | -82.7% (active) | -48.1% (active) | -86.2% (active) | 98.5% | 11.6% | 20.4% | -85.5% (active) |  | -23.8% (active) | -63.2% (active) | -99.5% (active) | -87.1% (active) | 19.5% | 2.06% (active) | -27.9% (active) |  | 78.8% |  |
| CC(C)CCC[C@@H](C)[C@H]1CC[C@H]2[C@@H]3CC=C4C[C@@H](OC(=O)Cc5ccc(N(CCCl)CCCl)cc5)CC[C@]4(C)[C@H]3CC[C@]12C | 97.8% | 96.7% | 117% |  |  | 119% | 94.1% | 103% | 107% | 95.8% | 94.6% | 90% | 159% | 100% | 86.9% | 99.8% | 106% | 109% | -5.75% (active) | 132% |
| CC1(C)CC2(CC(C)(C)c3cc(O)c(O)cc32)c2cc(O)c(O)cc21 | 97.7% | 94% | 102% | 101% | 85.8% | 96.1% | 98.4% | 109% | 114% | 92.5% | 110% | 75.2% | 117% | 96.1% | 104% | 71.6% | 104% | 95.7% | 102% | 99.4% |
| ClCCN(CCCl)C(c1ccccc1)c1ccc(Cl)cc1 (stereo not given) |  | 87.5% | 114% |  | 88.4% | 75.5% | 71.7% | 90.9% | 63% | 54.9% |  | 104% | 81.1% | 28.9% | 15.1% | -3.35% (active) | 103% | 51.6% | 68.6% |  |
| COc1cc(C2CC(=O)Nc3nc(N)[se]c32)cc(OC)c1OC (stereo not given) | 25.1% | 114% | 107% | 105% | 116% | 7.05% (active) | 101% | 99.6% | 89.5% | 99% | 89.2% | 99.9% |  | 103% | 89.1% | 82.7% | 74.5% | 109% | 107% | 82.8% |
| c1ccc(-c2ccc3ccccc3[o+]2)cc1 | 97.2% | 106% | 111% | 101% | 97.4% | 104% | 101% | 98% | 89.1% | 88.8% | 88.8% | 73.5% | 139% | 91.6% | 89.7% | 79% | 75.6% | 92% | 108% | 109% |
| CC12CC[C@H](O)C=C1/C(=N/O)CC1C2CCC2(C)C1CC[C@@H]2O (stereo not given in full) |  | 80.1% | 115% | 80.3% | 104% |  | 100% | 111% | 98% | 103% | 99.2% | 66.2% | 102% | 95.5% |  |  | 77.6% |  | 99.3% |  |
| CC(=O)O[C@H]1CCC2C3CCC4=C/C(=N/O)CCC4(C)C3CCC21C (stereo not given in full) | 89.6% | 76.9% | 107% | 94.3% | 102% |  | 87.6% | 114% | 76% | 87.4% | 85.4% | 65.1% | 103% | 108% | 23.1% | 72.6% | 95.6% | 74.4% | 83.9% | 53.1% |
| CC(C)(C)N(Cc1ccccc1)N=O | 107% | 99% | 108% | 107% | 93.1% | 100% | 99% | 92.1% | 104% | 99.1% | 94.6% | 96.7% | 102% | 104% | 106% | 104% | 97.3% | 101% | 110% | 95.4% |
| CC(/C=N/N=C(N)N)=N\N=C(N)N | 82.7% | 55.6% | 55.4% | 126% |  | 85.5% | 51.9% |  | 65.9% | 137% | -5.97% (active) | 46.9% | 62% | 80.9% | 77.6% | 98.6% | 40.8% | 70.6% | -62.9% (active) | 83.9% |
| C[CH2][Pb]([CH2]C)([CH2]C)[O]C(=O)COC | 3.94% (active) | -46.4% (active) | -7.82% (active) | 10.6% | -8.73% (active) | -58.5% (active) | -41.8% (active) |  | 0.481% (active) | -74.9% (active) | -38.7% (active) | -9.22% (active) |  | 12.7% | -50% (active) | -37.7% (active) | 17.2% | -28.3% (active) | -49.9% (active) | -3.55% (active) |
